Records with an inconclusive call do not appear. Entries that show only a call come without a potency. Activity calls are given as the source filed them. Calls come from the whole dose curve.
Potency is the fitted concentration of half-maximal effect.

The assay in a line: qHTS assay to identify small molecule antagonists of the estrogen receptor alpha (ER-alpha) signaling pathway using the BG1 cell line (AID 743080).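 Note: BG1 cells stimulated with 17beta-estradiol alongside compound; nearly all actives have a fitted effect of over 25% in size.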 The settings on record: BG1Luc4E2 ERE-luciferase antagonist mode, luminescence; series mostly up to 70.3 µM. The source says:
National Center for Advancing Translational Sciences [NCATS]
NIH Chemical Genomics Center [NCGC]
U.S. Environmental Protection Agency [EPA]
National Institutes of Environmental Health Sciences [NIEHS]
National Toxicology Program [NTP]
U.S. Food and Drug Administration [FDA]
Estrogen receptor (ER), a nuclear hormone receptor, plays an important role in development, metabolic homeostasis and reproduction. Endocrine disrupting chemicals (EDCs) and their interactions with steroid hormone receptors like ER causes disruption of normal endocrine function. Therefore, it is important to understand the effect of environmental chemicals on the ER signaling pathway. To identify ER antagonists, BG1-Luc-4E2 cell line (provided by Dr. Michael Denison from University of California) has been used to screen the Tox21 10K compound library. BG1Luc4E2 cell line endogenously expresses full-length ER-alpha and is stably transfected with a plasmid containing four estrogen responsive elements (ERE) upstream of a luciferase reporter gene.
Tox21 Assay Protocol Summary:
BG1-Luc-4E2 cells were cultured in phenol red free assay medium containing 10% charcoal stripped FBS for 5 days before the assay was performed. The cells were dispensed at 4,000 cells/4 uL of assay medium per well into white wall/solid-bottom 1536-well plates using a Multidrop Combi (ThermoFisher Scientific, Waltham, MA) dispenser. The assay plates were incubated at a 37C and 5% CO2 for 24 h, and then 23 nL of compounds dissolved in DMSO, positive controls or DMSO only was transferred to the assay plate using a Pintool station (Kalypsys, San Diego, CA), followed by addition of 1 uL of 17beta-estradiol in assay medium using a Flying Reagent Dispenser (Aurora Discovery, San Diego, CA). After the plates were incubated at 37 C and 5% CO2 for 21.5 h, 1 uL of CellTiter-Fluor reagent (Promega, Madison, WI) of measuring cytotoxicity was added using Flying Reagent Dispenser (FRD) to each well. The assay plates were incubated at 37 C and 5% CO2 for additional 30 min and the fluorescence intensity was quantified by a ViewLux plate reader (PerkinElmer, Shelton, CT). For measuring luciferase reporter gene activity, 4 uL of ONE-Glo reagent (Promega) was added to each plate using an FRD and luminescence was quantified by a ViewLux plate reader after 30 min incubation at room temperature.
(Quantitative high-throughput screening tests each substance at several concentrations.)
In the case of `CCCCCCCCCCCC[N+](C)(C)CCOc1ccccc1`, the Potency entry is “inactive”.
In the case of `CCNC(=O)NC(=O)/C(C#N)=N/OC`, the Potency result was “inactive”.
Turning to `N#CC(C#N)=C(C#N)C#N`, the Potency entry was “inactive”.
For the compound `Cc1nnc(-c2ccccc2)c(=O)n1N`, the Potency entry is “inactive”.
As for `CCCCC#N`, the entry is “inactive”; as for `CC(C)OC(=O)Cc1ccccc1`, “inactive”; as for `O=C(Cl)OCCOCCOC(=O)Cl`, “inactive”.
Take `CCOC(=O)c1cn2nc(OP(=S)(OCC)OCC)cc2nc1C`: the Potency result was “inactive”.
For `C=C(C)C(=O)OCCCCOC(=O)C(=C)C`, the Potency entry was “inactive”.
For the compound `C[N+]1(CCF)[C@@H]2CC[C@H]1CC(OC(=O)C(O)(c1ccccc1)c1ccccc1)C2` (stereo not given in full), the Potency entry is “inactive”.
For `CCOC(=O)c1cncn1C(C)c1ccccc1` (stereo not given), the Potency entry is “inactive”.
Take `O=[N+]([O-])c1cc(Cl)c(Cl)cc1Cl`: the Potency entry was “inactive”.
To `COC(=O)Cc1ccccc1` belongs “inactive”; to `CC(=O)OC(c1ccccc1)C(Cl)(Cl)Cl` (stereo not given), 68.6 µM (active); to `CCC[N+](CCC)(CCC)CCC`, “inactive”.
Turning to `CCCN(CCC)C(=O)Cc1c(-c2ccc(Cl)cc2)nc2ccc(Cl)cn12`, the Potency entry was “inactive”.
As to `NNCCO`, the Potency result was “inactive”.
As for `CC(C)(C)NCC(O)c1cc(Cl)c(N)c(C(F)(F)F)c1` (stereo not given), the Potency result was “inactive”.
Turning to `CC(C)c1ccc(OP(=O)(Oc2ccc(C(C)C)cc2)Oc2ccc(C(C)C)cc2)cc1`, the Potency entry was “inactive”.
For the compound `O=C([O-])c1ccccn1.O=C([O-])c1ccccn1.O=C([O-])c1ccccn1.[Cr+3]`, the Potency entry was “inactive”.
Take `Nc1c(Br)cc(Br)c2c1C(=O)c1ccccc1C2=O`: the Potency entry was “inactive”.
With `Cc1nc2ccccc2c(=O)n1-c1ccccc1Cl`, the Potency entry is “inactive”.
Turning to `CCCBr`, the Potency result was “inactive”.
For the compound `Cc1nc(N(C)C)nc(OC(=O)N(C)C)c1C`, the Potency result is “inactive”.
`CCCCC(CC)CO[N+](=O)[O-]` (stereo not given): the Potency result is “inactive”.
Turning to `COC1CC(=C(c2cccs2)c2cccs2)C[N+](C)(C)C1` (stereo not given), the Potency entry was “inactive”.
To `O=C1NC(=O)C(=O)C(=O)N1` belongs “inactive”.
As to `O=CC=O`, the Potency result was “inactive”.
With `CCN(C(C)=O)c1cccc(-c2ccnc3c(C#N)cnn23)c1`, the Potency entry was “inactive”.
Regarding `C[N+](C)(C)CC1CO1` (stereo not given), the Potency entry is “inactive”.
To `CN1C[C@H](C(=O)N[C@]2(C)O[C@@]3(O)[C@@H]4CCCN4C(=O)[C@H](Cc4ccccc4)N3C2=O)C=C2c3cccc4[nH]cc(c34)C[C@H]21` belongs “inactive”; to `C[N+]1(CCC(C(N)=O)(c2ccccc2)c2ccccc2)CCCCC1`, “inactive”; to `CCC(C)(C)c1ccc(O)c(C(C)(C)CC)c1`, 61.1 µM (active).
On to `OCC1CO1` (stereo not given), for which the Potency result was “inactive”.
Consider `OCCSSCCO`, for which the Potency entry is “inactive”.
As to `C1CCNCC1`, the Potency entry is “inactive”.
Regarding `COc1cc(CC(C)N)c(OC)cc1Br` (stereo not given), the Potency entry is “inactive”.
As to `C=CC(=O)NC(C)(C)CC(C)=O`, the Potency result is “inactive”.
As for `c1ccc2sc(SNC3CCCCC3)nc2c1`, the entry is “inactive”; as for `CCOP(=O)(O)C(N)=O`, “inactive”.

The values above are taken from PubChem BioAssay (Tox21).
